This is one part of a sample in which hits are shown more often than they occur.
AmpC detergent: qHTS Inhibitors of AmpC Beta-Lactamase (assay with detergent); 370,000 tested, 0.041% active; AmpC hydrolysis of nitrocefin, absorbance 480 nm, 0.01% Triton; AID 485294, 2010; Potency, µM (series often up to 114 µM), most hits filed as inhibitors; note: nearly all actives have a fitted effect of over 25% in size
Target sequence (P00811 whole entry, looked up): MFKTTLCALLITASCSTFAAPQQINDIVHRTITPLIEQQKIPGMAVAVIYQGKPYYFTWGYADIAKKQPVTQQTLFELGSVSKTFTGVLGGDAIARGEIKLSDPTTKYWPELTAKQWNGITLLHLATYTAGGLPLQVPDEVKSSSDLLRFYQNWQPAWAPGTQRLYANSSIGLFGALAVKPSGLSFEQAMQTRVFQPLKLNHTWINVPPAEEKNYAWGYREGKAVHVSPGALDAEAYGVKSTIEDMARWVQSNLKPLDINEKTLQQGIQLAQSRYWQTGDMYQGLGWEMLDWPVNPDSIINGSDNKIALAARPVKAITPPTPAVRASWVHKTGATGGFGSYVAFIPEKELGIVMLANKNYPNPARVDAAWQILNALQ
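20 mM phosphate pH 7.0 + 0.01% (detergent screen) or 0.0001% Triton X-100; 5.3 nM AmpC reagent; cpd preinc 15 min RT; nitrocefin (800 uM stock) to start; A480 q20 s × 4 min; Activity was normalised to no-enzyme and no-compound control wells.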
AmpC no deterg: qHTS Inhibitors of AmpC Beta-Lactamase (assay without detergent). AmpC nitrocefin hydrolysis, absorbance 480 nm, 0.0001% Triton. Potency, µM (top dose mostly 57.1 µM), hits mostly inhibitors. 330,000 tested, 0.52% active. AID 485341, 2010; note: nearly all actives have a fitted effect of over 20% in size
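AmpC (5.3 nM in the dispensed reagent) in 20 mM phosphate pH 7.0 with 0.01% (detergent screen) or 0.0001% Triton X-100 was preincubated with compounds for 15 min at room temperature. Nitrocefin was then added from an 800 uM solution, and hydrolysis was followed at 480 nm.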
Each line names hits and unclear results; the compound was inactive in the other large screens. Calls come from the whole dose curve; as a rule, active = well fitted curve in the direction sought with a large enough effect; inconclusive = small, poorly fitted or top-dose-only effect, or another doubt; inactive = no such curve, though single readings can be large; an effect the other way counts as inactive or inconclusive.

O=C(CSc1nc2nn(-c3ccccc3)c(=O)c-2c2n1CCCCC2)Nc1ccc(F)cc1F	none
Cc1ccc2oc(C(=O)Nc3ccc(S(=O)(=O)N4CCCCC4C)cc3)cc(=O)c2c1 (stereo not given)	none (no result: AmpC no deterg)
CCCCNc1nc2ccccc2n1CC(=O)Nc1c(C)cccc1CC	AmpC no deterg 20µM
CC(=O)n1cc(/C=N/NC(=O)c2ccc(Cl)cc2)c2ccccc21	none
COc1cccc(C(=O)NCc2cn3cccc(C)c3n2)c1	none (no result: AmpC no deterg)
Cc1cc(C)cc(N2C(=O)CSC23C(=O)N(CC(=O)NCCc2ccccc2)c2ccccc23)c1 (stereo not given)	none (no result: AmpC no deterg)
CC(C)NC(=S)N/N=C/c1sc(N2CCCCC2)nc1-c1cccs1	none
CC(=O)c1[nH]c(C)c(C(=O)NCc2ccc(Cl)cc2)c1C	none (no result: AmpC no deterg)
Cc1sc(NC(=O)CN2C(=O)NC3(CCCC3)C2=O)nc1-c1ccc(F)cc1	AmpC detergent inconclusive, AmpC no deterg 25.1µM
COc1ccc(-c2cccc(NS(=O)(=O)c3ccc(C)s3)c2)nn1	none (no result: AmpC no deterg)
CCc1nnc(NC(=O)COc2ccc(N(C)S(=O)(=O)c3ccc(C)cc3)cc2)s1	none
Cc1ccccc1NS(=O)(=O)c1cc(C(=O)NCCSC2CCCCC2)ccc1C	AmpC no deterg 1.26µM
COc1ccc(C2C(=O)N(C3CCC(C)CC3)CC(=O)N2CCC2=CCCCC2)cc1OC (stereo not given)	none (no result: AmpC no deterg)
CC(NC(=O)c1cccc(NC(=O)c2nsc3ccccc23)c1)c1ccccc1 (stereo not given)	none (no result: AmpC no deterg)
Cc1ccc(CNC(=O)c2ccc3c(c2)NC(=O)C(CS(=O)(=O)Cc2ccc(F)cc2)N3)cc1 (stereo not given)	none (no result: AmpC no deterg)
CCOC(=O)c1cc2c(ccn2C)n1CC(=O)N1CCN(c2ccccc2)CC1	AmpC detergent 31.6µM
Cc1cccc(C)c1NC(=O)CSc1ncc2c(n1)-c1ccc(Cl)cc1N(Cc1ccccc1)S2(=O)=O	none (no result: AmpC no deterg)
Cc1ccc(CCNC(=O)c2cnc3c(C)cccn3c2=O)cc1	none (no result: AmpC no deterg)
O=C(COc1ccc(Cl)cc1)Nc1ccc(C(=O)OCc2cc(=O)n3ccsc3n2)cc1	none (no result: AmpC no deterg)
COc1ccc(C(=O)Nc2cc(C)c3c(=O)oc4ccccc4c3n2)cc1	AmpC detergent inconclusive, AmpC no deterg 8.91µM
CNC(=S)NNC(=O)Cc1ccccc1	AmpC no deterg 0.282µM
COc1ccc(-c2noc(N3CCC(C(=O)N4CCN(c5cccc(OC)c5)CC4)CC3)n2)cc1	none (no result: AmpC no deterg)
O=C(CSc1nnnn1-c1ccccc1)Nc1ncc(Cc2ccccc2Cl)s1	none
COc1cc(NC(=O)CN2C(=O)NC(C)(CCC(C)C)C2=O)cc(OC)c1 (stereo not given)	AmpC detergent inconclusive
Cc1ccc(CCNC(=O)C2CCN(S(=O)(=O)c3c(C)nn(C)c3C)CC2)cc1	AmpC detergent inconclusive, AmpC no deterg 2.5µM
COc1cccc(NS(=O)(=O)c2cc(-c3cnc(C4CC4)o3)ccc2C)c1	none (no result: AmpC no deterg)
Cc1onc(-c2ccccc2)c1C(=O)Nc1ccncc1	AmpC detergent inconclusive
CCc1ccc(S(=O)(=O)c2nnn3c2nc(NCc2cccs2)c2sccc23)cc1	none (no result: AmpC no deterg)
CCc1cccc(C)c1NC(=O)Cn1c(NCCO)nc2ccccc21	none
COc1ccc(NC(=O)c2cc(S(=O)(=O)Nc3ccc(OC)cc3)cs2)cc1	AmpC no deterg 11µM
Cc1ccc2oc3c(c(=O)c2c1)C(c1cccc(O)c1)N(c1ccccn1)C3=O (stereo not given)	AmpC no deterg 3.55µM
Cc1snc(SCC(=O)c2ccc(Cl)cc2)c1C#N	AmpC detergent inconclusive
Cc1ccc(-c2[nH]ncc2/C=N/n2c(COc3ccccc3C)nc3ccccc3c2=O)cc1	AmpC no deterg 8.9µM
CC(=O)Nc1ccc(Nc2nc(-c3sc(NC(C)=O)nc3C)cs2)cc1	AmpC no deterg 1.8µM
O=C(CSc1nnc2c(n1)[nH]c1ccccc12)Nc1ccc2c(c1)OCO2	AmpC no deterg 8.91µM
O=C(CCCN1C(=O)C(c2ccccc2)Oc2cccnc21)Nc1ccc(Br)cc1F (stereo not given)	none (no result: AmpC no deterg)
CCCc1cc(=O)[nH]c(SCc2cc(=O)oc3cc(C)c(C(C)C)cc23)n1	none
Cc1onc(-c2ccccc2)c1C(=O)Nc1cccc(C#N)c1	AmpC no deterg 11µM
CCCC(=O)Nc1ccc(S(=O)(=O)N2CCCC2)cc1	none
O=C(Nc1nc2c(F)cc(F)cc2s1)c1ccc(S(=O)(=O)N2CCc3ccccc32)cc1	none (no result: AmpC no deterg)
CC(=O)c1cccc(NC(=O)Cn2nc(C)n3cccc3c2=O)c1	none (no result: AmpC no deterg)
CCN(c1ccccc1)S(=O)(=O)c1ccc(Cl)c(NC(=O)Nc2ccc(Cl)cc2C#N)c1	none
O=C(Nc1ccc(-c2cn3ccccc3n2)cc1)c1cccs1	AmpC no deterg 28µM
CCOCCCNC(=O)c1cc(C)nn1-c1ccccc1	AmpC detergent inconclusive, AmpC no deterg 3.16µM
CCOc1ccc2nc(SC3CC(=O)N(c4cccc(OC)c4)C3=O)sc2c1 (stereo not given)	AmpC no deterg 8.9µM
COc1cc(NC(=O)CC(c2ccc(C)cc2)N2Cc3ccccc3C2=O)cc(OC)c1 (stereo not given)	none (no result: AmpC no deterg)
Cc1cccc(NC(=O)C(c2ccccc2)N2Cc3ccccc3C2=O)c1C (stereo not given)	none (no result: AmpC no deterg)
O=C(CC1C(=O)N(c2ccc(F)cc2)C(=O)N1Cc1ccc2c(c1)OCO2)Nc1ccc(Cl)cc1 (stereo not given)	none (no result: AmpC no deterg)
Cc1ccccc1OCc1nc2ccccc2c(=O)n1/N=C/c1c[nH]c2ccccc12	AmpC detergent inconclusive
O=C(Nn1c(-c2ccc(Br)cc2)nc2ccccc2c1=O)c1ccncc1	none
Cc1ccc(C(=O)O)cc1-c1ccc(/C=C2\SC(=O)N(CC(=O)Nc3ccccc3)C2=O)o1	AmpC detergent 56µM
O=C(CCc1nc2sc3c(c2c(=O)[nH]1)CCCC3)NCCc1ccccc1	none
COc1cc(/C=C(/C#N)c2ccc(F)cc2)ccc1Oc1ccc([N+](=O)[O-])cn1	AmpC no deterg 28.2µM
Cn1c2ccccc2c2cc(/C=N/NC(=O)c3cc(O)ccc3O)ccc21	none
COc1ccccc1-c1c(C)nn2c(N3CCC(C)CC3)cc(C)nc12	none
Cc1ccc2nc(N/C(=N/S(=O)(=O)c3cccs3)c3ccccc3Cl)sc2c1	AmpC no deterg 13µM
O=C1c2cc(Br)ccc2N(Cc2ccc(Br)cc2)S(=O)(=O)C1c1cc(Cl)c(Cl)cc1[N+](=O)[O-] (stereo not given)	AmpC no deterg 2µM (no result: AmpC detergent)
Cc1sc(-n2c(C)cc(/C=C3\SC(=S)NC3=O)c2C)c(C#N)c1C	AmpC no deterg 14.1µM
O=C(c1cccc(F)c1)N1CCC(c2c[nH]c3ccccc23)(c2c[nH]c3ccccc23)CC1	none (no result: AmpC no deterg)
O=C(NC1CCCC1)c1ccc2c(c1)N(Cc1ccc(C(F)(F)F)cc1)C(=O)c1ccccc1S2	none (no result: AmpC no deterg)
COc1ccc(CNC(=O)Cn2ncc3c4ccccc4n(Cc4cccc(Cl)c4)c3c2=O)cc1	none (no result: AmpC no deterg)
Cc1ccc(Cl)cc1N1CCN(C(=O)CCCCCn2c(=O)[nH]c3ccccc3c2=O)CC1	none (no result: AmpC no deterg)
CC(=O)N1CCc2cc(Br)cc(S(=O)(=O)N3CCC(C(=O)Nc4ccc(C(C)C)cc4)CC3)c21	none (no result: AmpC no deterg)
Cc1ccc(S(=O)(=O)c2cn(Cc3ccccc3)c3cc(N4CCCC4)c(F)cc3c2=O)cc1C	none (no result: AmpC no deterg)
Cc1ccc(Cn2ccc(NC(=O)c3cc(-c4ccc(Cl)c(Cl)c4)on3)n2)cc1	none (no result: AmpC no deterg)
COc1ccccc1NC(=O)c1cc2c([nH]c1=O)CC(C)(C)CC2=O	none (no result: AmpC no deterg)
COc1ccccc1-c1c(C)nn2c(C)cc(C)nc12	AmpC detergent inconclusive, AmpC no deterg 10µM
CCCCC(CC)CNC(=O)CN1C(=O)CSc2ccc(S(=O)(=O)N3CCOCC3)cc21 (stereo not given)	none (no result: AmpC no deterg)
CCn1c(=O)c2cc(C(=O)N(C)c3cc(C)ccc3C)sc2c2ccccc21	none (no result: AmpC no deterg)

Screening results deposited in PubChem BioAssay by National Center for Advancing Translational Sciences (NCATS).
